According to a collection of fitness landscapes (doi:10.1126/science.1257360):
The full ranking holds about 140,000 sequences; the median of “enrichment ratio after two sorts for PhoP signalling” is about 0, and the highest 2% start at about 11. The full list was thinned out, with the highest values kept by preference.

B1: PhoQ; a variant is named by its letters at X, in order, P23837 (parent)
chain: MKKLLRLFFPLSLRVRFLLATAAVVLVLSLAYGMVALIGYSVSFDKTTFRLLRGESNLFYTLAKWENNKLHVELPENIDKQSPTMTLIYDENGQLLWAQRDVPWLMKMIQPDWLKSNGFHEIEADVNDTSLLLSGDHSIQQQLQEVREDDDDAEMTHSVAVNVYPATSRMPKLTIVVVDTIPVELKSSYMVWSWFIYVLSANLLLVIPLLWVAAWWSLRPIEALAKEVRELEEHNRELLNPATTRELTSLVRNLNRLLKSERERYDKYRTTLTDLTHSLKTPLXXLQXXLRSLRSEKMSVSDAEPVMLEQISRISQQIGYYLHRASMRGGTLLSRELHPVAPLLDNLTSALNKVYQRKGVNISLDISPEISFVGEQNDFVEVMGNVLDNACKYCLEFVEISARQTDEHLYIVVEDDGPGIPLSKREVIFDRGQRVDTLRPGQGVGLAVAREITEQYEGKIVAGESMLGGARMEVIFGRQHSAPKDE

Variants of: B1
Test: enrichment ratio after two sorts for PhoP signalling (ratio (wild type AVST 3.29)); higher = more functional
Details: with PhoP (E. coli)

INWI and VNRI cannot be ordered by enrichment ratio: no more than 0.25 for the first, no more than 0.25 for the second.

Going from NHGQ to MSWY, the enrichment ratio rises from no more than 0.25 to 5.91.

SPRG and PPYC cannot be ordered by enrichment ratio: no more than 0.25 for the first, no more than 0.25 for the second.

HEPW and EAAS cannot be ordered by enrichment ratio: no more than 0.25 for the first, no more than 0.25 for the second.

Compared with SSMV, SSII is lower in enrichment ratio: 18.9 for the first, 16.3 for the second.

Compared with KSII, SSYV is higher in enrichment ratio: no more than 0.25 for the first, 1.11 for the second.

Compared with SSIV, SSID is lower in enrichment ratio: 14.2 for the first, no more than 0.25 for the second.

Going from SSAE to SPAV, the enrichment ratio falls from 10.5 to no more than 0.25.

Compared with SSAV, KSIV is lower in enrichment ratio: 12.9 for the first, no more than 0.25 for the second.

Compared with SSWV, SSPV is higher in enrichment ratio: 0.518 for the first, 1.03 for the second.

EHMI and WWKN cannot be ordered by enrichment ratio: no more than 0.25 for the first, no more than 0.25 for the second.

YRIR and HENW cannot be ordered by enrichment ratio: no more than 0.25 for the first, no more than 0.25 for the second.

GDFP and WFHL cannot be ordered by enrichment ratio: no more than 0.25 for the first, no more than 0.25 for the second.

EAAQ and KSIS cannot be ordered by enrichment ratio: no more than 0.25 for the first, no more than 0.25 for the second.

Going from SSMD to AQIV, the enrichment ratio rises from 3.52 to 9.59.

Going from AQIS to SSMI, the enrichment ratio rises from 13 to 19.

First: SSMR
Second: SSIM
The enrichment ratio of the first is lower: no more than 0.25 for the first, 18.4 for the second.

Going from SCIM to SSIS, the enrichment ratio rises from 3.17 to 11.9.

ADIS and NSIS cannot be ordered by enrichment ratio: no more than 0.25 for the first, no more than 0.25 for the second.

Compared with SSIE, ASCT is higher in enrichment ratio: no more than 0.25 for the first, 11.1 for the second.

DRDN and ADGC cannot be ordered by enrichment ratio: no more than 0.25 for the first, no more than 0.25 for the second.

QENS and MSVE cannot be ordered by enrichment ratio: no more than 0.25 for the first, no more than 0.25 for the second.

First: VCLI
Second: TNQT
The enrichment ratio of the first is lower: 5.48 for the first, 7.38 for the second.

Going from SSIL to SQIS, the enrichment ratio rises from 12.3 to 13.9.

Going from KSMF to SSMS, the enrichment ratio rises from no more than 0.25 to 11.7.

First: SSMG
Second: SSMW
The enrichment ratio of the first is higher: 10.3 for the first, no more than 0.25 for the second.

DPIS and SSHF cannot be ordered by enrichment ratio: no more than 0.25 for the first, no more than 0.25 for the second.

Compared with SQIV, SSEL is lower in enrichment ratio: 5.01 for the first, 0.485 for the second.

Compared with SSMF, KSIL is lower in enrichment ratio: 12.7 for the first, no more than 0.25 for the second.

IRSG and FANW cannot be ordered by enrichment ratio: no more than 0.25 for the first, no more than 0.25 for the second.

HNPM and CVPS cannot be ordered by enrichment ratio: no more than 0.25 for the first, no more than 0.25 for the second.

FSNW and APGD cannot be ordered by enrichment ratio: no more than 0.25 for the first, no more than 0.25 for the second.

SFDK and MPYC cannot be ordered by enrichment ratio: no more than 0.25 for the first, no more than 0.25 for the second.

Compared with EQDL, FSIM is higher in enrichment ratio: no more than 0.25 for the first, 11.9 for the second.

KSIG and TSIG cannot be ordered by enrichment ratio: no more than 0.25 for the first, no more than 0.25 for the second.

Compared with SCII, KSIM is lower in enrichment ratio: 5.01 for the first, no more than 0.25 for the second.

First: SSIG
Second: SDII
The enrichment ratio of the first is lower: 11.5 for the first, 11.7 for the second.

Compared with STME, KSME is lower in enrichment ratio: 8.24 for the first, no more than 0.25 for the second.

First: FDIM
Second: SSME
The enrichment ratio of the first is lower: no more than 0.25 for the first, 16.6 for the second.

SYII and KAWR cannot be ordered by enrichment ratio: no more than 0.25 for the first, no more than 0.25 for the second.

First: KQKI
Second: TDSI
The enrichment ratio of the first is lower: no more than 0.25 for the first, 8.92 for the second.

PNEG and MIVG cannot be ordered by enrichment ratio: no more than 0.25 for the first, no more than 0.25 for the second.

NTPE and KFFD cannot be ordered by enrichment ratio: no more than 0.25 for the first, no more than 0.25 for the second.

PYGG and PMVC cannot be ordered by enrichment ratio: no more than 0.25 for the first, no more than 0.25 for the second.

Going from SEVQ to SQVQ, the enrichment ratio rises from 11.9 to 15.1.

First: YTVQ
Second: SLVQ
The enrichment ratio of the first is lower: 0.393 for the first, 0.637 for the second.

Going from NEVQ to ATVQ, the enrichment ratio rises from no more than 0.25 to 13.9.

Compared with STVQ, ATVA is lower in enrichment ratio: 12 for the first, 1.05 for the second.

First: MEVQ
Second: SCVQ
The enrichment ratio of the first is lower: no more than 0.25 for the first, 3.12 for the second.

ATHP and KYVQ cannot be ordered by enrichment ratio: no more than 0.25 for the first, no more than 0.25 for the second.

NQCF and KRSQ cannot be ordered by enrichment ratio: no more than 0.25 for the first, no more than 0.25 for the second.

Going from WTEW to QAYY, the enrichment ratio rises from no more than 0.25 to 10.3.

First: WESK
Second: QQNY
The enrichment ratio of the first is lower: no more than 0.25 for the first, 2.46 for the second.

WMDF and ACYH cannot be ordered by enrichment ratio: no more than 0.25 for the first, no more than 0.25 for the second.

Compared with QTFW, QCDH is higher in enrichment ratio: no more than 0.25 for the first, 18.8 for the second.

QCCA and QCNH cannot be ordered by enrichment ratio: no more than 0.25 for the first, no more than 0.25 for the second.

GYDH and QCTH cannot be ordered by enrichment ratio: no more than 0.25 for the first, no more than 0.25 for the second.

First: QCGH
Second: EMTV
The enrichment ratio of the first is higher: 24.2 for the first, no more than 0.25 for the second.

PVLS and KFLE cannot be ordered by enrichment ratio: no more than 0.25 for the first, no more than 0.25 for the second.

Compared with KSER, MSLC is higher in enrichment ratio: no more than 0.25 for the first, 11.7 for the second.

Going from SILC to FPLC, the enrichment ratio falls from 8.13 to no more than 0.25.

Compared with QPLC, FQLC is higher in enrichment ratio: no more than 0.25 for the first, 2.14 for the second.

Going from FSLC to SSLC, the enrichment ratio rises from 12.4 to 15.2.

Going from MSTS to QGLC, the enrichment ratio rises from 0.73 to 15.9.

Going from SYLC to FFLC, the enrichment ratio falls from 0.631 to no more than 0.25.

QFLC and EGVI cannot be ordered by enrichment ratio: no more than 0.25 for the first, no more than 0.25 for the second.

VVAR and WYHC cannot be ordered by enrichment ratio: no more than 0.25 for the first, no more than 0.25 for the second.

SWDN and MGQS cannot be ordered by enrichment ratio: no more than 0.25 for the first, no more than 0.25 for the second.

LWFG and HKKG cannot be ordered by enrichment ratio: no more than 0.25 for the first, no more than 0.25 for the second.

RSIL and YKDC cannot be ordered by enrichment ratio: no more than 0.25 for the first, no more than 0.25 for the second.

IGWW and PKQD cannot be ordered by enrichment ratio: no more than 0.25 for the first, no more than 0.25 for the second.

LTKR and HYAP cannot be ordered by enrichment ratio: no more than 0.25 for the first, no more than 0.25 for the second.

KSLC and MMLC cannot be ordered by enrichment ratio: no more than 0.25 for the first, no more than 0.25 for the second.

Going from TSLC to PNER, the enrichment ratio falls from 18.4 to no more than 0.25.

First: RFQL
Second: SQAF
The enrichment ratio of the first is lower: no more than 0.25 for the first, 3.99 for the second.

Going from SIAF to AKAF, the enrichment ratio falls from 15.1 to 5.84.

Compared with AIAF, KKAF is lower in enrichment ratio: 12.4 for the first, no more than 0.25 for the second.

KYAF and GPRN cannot be ordered by enrichment ratio: no more than 0.25 for the first, no more than 0.25 for the second.

NCRE and DCLW cannot be ordered by enrichment ratio: no more than 0.25 for the first, no more than 0.25 for the second.

PYCA and HYKI cannot be ordered by enrichment ratio: no more than 0.25 for the first, no more than 0.25 for the second.

YMVL and DVFV cannot be ordered by enrichment ratio: no more than 0.25 for the first, no more than 0.25 for the second.

First: TGCS
Second: GGCS
The enrichment ratio of the first is lower: 13 for the first, 13.1 for the second.

First: GYCS
Second: RGCS
The enrichment ratio of the first is lower: no more than 0.25 for the first, 0.323 for the second.

Going from GGCI to NGCS, the enrichment ratio falls from 0.663 to no more than 0.25.

Compared with WLCL, MTCL is higher in enrichment ratio: no more than 0.25 for the first, 12.8 for the second.

First: LTCL
Second: SLCL
The enrichment ratio of the first is lower: no more than 0.25 for the first, 11.2 for the second.

First: GTCL
Second: STCL
The enrichment ratio of the first is lower: 9.42 for the first, 15.7 for the second.

Compared with MTCI, YTCL is higher in enrichment ratio: no more than 0.25 for the first, 5.77 for the second.

Compared with PLCL, TTCL is higher in enrichment ratio: no more than 0.25 for the first, 18.5 for the second.

MTRL and ITCL cannot be ordered by enrichment ratio: no more than 0.25 for the first, no more than 0.25 for the second.

GTAR and FHNH cannot be ordered by enrichment ratio: no more than 0.25 for the first, no more than 0.25 for the second.

YRKS and GQTP cannot be ordered by enrichment ratio: no more than 0.25 for the first, no more than 0.25 for the second.

THVR and MGQG cannot be ordered by enrichment ratio: no more than 0.25 for the first, no more than 0.25 for the second.

EIWF and RYFG cannot be ordered by enrichment ratio: no more than 0.25 for the first, no more than 0.25 for the second.

GLEL and GLNL cannot be ordered by enrichment ratio: no more than 0.25 for the first, no more than 0.25 for the second.

Going from GLCL to MTME, the enrichment ratio falls from 13.5 to no more than 0.25.

Compared with IMWI, AGST is higher in enrichment ratio: no more than 0.25 for the first, 14.8 for the second.

Compared with AIST, NIST is lower in enrichment ratio: 6.85 for the first, no more than 0.25 for the second.

Compared with RGST, TGST is higher in enrichment ratio: no more than 0.25 for the first, 15.2 for the second.

Going from AHST to SMST, the enrichment ratio rises from no more than 0.25 to 13.1.

ADST and NGST cannot be ordered by enrichment ratio: no more than 0.25 for the first, no more than 0.25 for the second.

KMST and SMNT cannot be ordered by enrichment ratio: no more than 0.25 for the first, no more than 0.25 for the second.

For TIST, the enrichment ratio was 12.7.
